The other results are listed elsewhere or left out. The hit rate among all sequences tested is not known here.
Molecular target: furin, P09958
Experiment: furin cleavage Z-score vs untreated control; higher = more cleavage, active = 3.5 or more, inactive = 1 or less, 8 variable residues between constant flanks
Protocol: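 Multiplexed peptide-cDNA fusion cleavage assay. 8-mer variable peptides flanked by constant Cys-Ala (N-term) and Ala-Gly-Asn-Ala-Ser-Ala-Ser-Ala (C-term) and conjugated to a cDNA oligonucleotide were bead-immobilised via the N-terminus. They were treated with purified furin at a 1:10 enzyme:substrate ratio in 50 mM HEPES pH 7.5, 1 mM CaCl2, 100 mM NaCl for 7.5, 15 or 30 min. Released cDNA was counted by next-generation sequencing, and log counts versus no-furin controls were lowess-adjusted and converted to robust Z-scores.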

furin, P09958, sequence (P09958 whole entry): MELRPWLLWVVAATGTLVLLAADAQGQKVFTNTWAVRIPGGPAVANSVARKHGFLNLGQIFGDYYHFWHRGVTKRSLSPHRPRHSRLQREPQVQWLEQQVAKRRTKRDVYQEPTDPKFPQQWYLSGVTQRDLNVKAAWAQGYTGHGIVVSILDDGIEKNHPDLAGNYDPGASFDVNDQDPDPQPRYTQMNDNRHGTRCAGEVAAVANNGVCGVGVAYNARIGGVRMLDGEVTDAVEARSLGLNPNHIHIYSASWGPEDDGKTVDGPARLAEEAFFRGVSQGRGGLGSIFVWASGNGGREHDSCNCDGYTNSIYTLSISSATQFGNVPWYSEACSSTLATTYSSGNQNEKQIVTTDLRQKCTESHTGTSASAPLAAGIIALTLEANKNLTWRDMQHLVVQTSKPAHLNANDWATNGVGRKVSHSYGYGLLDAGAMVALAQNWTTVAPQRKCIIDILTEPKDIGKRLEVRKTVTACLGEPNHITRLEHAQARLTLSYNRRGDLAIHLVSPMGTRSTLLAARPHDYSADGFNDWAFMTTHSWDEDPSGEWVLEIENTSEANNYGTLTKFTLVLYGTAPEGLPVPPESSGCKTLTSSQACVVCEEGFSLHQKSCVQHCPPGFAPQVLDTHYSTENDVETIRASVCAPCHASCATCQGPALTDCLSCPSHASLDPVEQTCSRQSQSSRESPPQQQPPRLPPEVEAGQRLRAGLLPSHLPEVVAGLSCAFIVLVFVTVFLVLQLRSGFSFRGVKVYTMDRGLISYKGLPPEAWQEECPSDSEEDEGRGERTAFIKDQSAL

CAYTNVDQDLAGNASASA [HC711]
furin cleavage Z-score (7.5 min): -0.889 (inactive) | furin cleavage Z-score (15 min): -0.433 (inactive) | furin cleavage Z-score (30 min): -0.26 (inactive)

CALTVPASAYAGNASASA [HC253]
furin cleavage Z-score (7.5 min): 0.273 (inactive) | furin cleavage Z-score (15 min): -0.258 (inactive) | furin cleavage Z-score (30 min): 0.0356 (inactive)

CAGPRRPMRPAGNASASA [FS-785]
furin cleavage Z-score (7.5 min): 0.568 (inactive) | furin cleavage Z-score (15 min): -0.102 (inactive) | furin cleavage Z-score (30 min): -1.31 (inactive)

CACGDIINGLAGNASASA [HC657]
furin cleavage Z-score (7.5 min): -0.652 (inactive) | furin cleavage Z-score (15 min): -0.156 (inactive) | furin cleavage Z-score (30 min): 0.306 (inactive)

CAENDTDVFVAGNASASA [HC426]
furin cleavage Z-score (7.5 min): -0.537 (inactive) | furin cleavage Z-score (15 min): 0.514 (inactive) | furin cleavage Z-score (30 min): -0.867 (inactive)

CARCQRDAMCAGNASASA [FS-2651]
furin cleavage Z-score (7.5 min): -1.14 (inactive) | furin cleavage Z-score (15 min): 0.877 (inactive) | furin cleavage Z-score (30 min): 1.14

CAAPPRRKRRAGNASASA [FS-976]
furin cleavage Z-score (7.5 min): 7.74 (active) | furin cleavage Z-score (15 min): 7.56 (active) | furin cleavage Z-score (30 min): 5.8 (active)

CALRFCALARAGNASASA [HC620]
furin cleavage Z-score (7.5 min): 1.83 | furin cleavage Z-score (15 min): 0.507 (inactive) | furin cleavage Z-score (30 min): -0.572 (inactive)

CACRKRRKRCAGNASASA [FS-17]
furin cleavage Z-score (7.5 min): 4.55 (active) | furin cleavage Z-score (15 min): 0.934 (inactive) | furin cleavage Z-score (30 min): 1.07

CALRFRRKRRAGNASASA [FS-826]
furin cleavage Z-score (7.5 min): 11.4 (active) | furin cleavage Z-score (15 min): 12.4 (active) | furin cleavage Z-score (30 min): 10.4 (active)

CALREEVSFRAGNASASA [HC1231]
furin cleavage Z-score (7.5 min): -0.828 (inactive) | furin cleavage Z-score (15 min): -0.657 (inactive) | furin cleavage Z-score (30 min): -0.791 (inactive)

CAGRSEFKRCAGNASASA [FS-1331]
furin cleavage Z-score (7.5 min): -0.855 (inactive) | furin cleavage Z-score (15 min): -0.736 (inactive) | furin cleavage Z-score (30 min): -0.471 (inactive)

CAVRNRRKRKAGNASASA [FS-1434]
furin cleavage Z-score (7.5 min): 8.59 (active) | furin cleavage Z-score (15 min): 9.19 (active) | furin cleavage Z-score (30 min): 8.05 (active)

CAEMPRDRRRAGNASASA [FS-325]
furin cleavage Z-score (7.5 min): -1.37 (inactive) | furin cleavage Z-score (15 min): -0.519 (inactive) | furin cleavage Z-score (30 min): -0.0256 (inactive)

CATGCVVIVGAGNASASA [HC999]
furin cleavage Z-score (7.5 min): 0.288 (inactive) | furin cleavage Z-score (15 min): -0.105 (inactive) | furin cleavage Z-score (30 min): 1.66

CATTPCCGSWAGNASASA [HC74]
furin cleavage Z-score (7.5 min): -2.07 (inactive) | furin cleavage Z-score (15 min): -0.069 (inactive) | furin cleavage Z-score (30 min): -1.52 (inactive)

CAEFTLLTRIAGNASASA [FS-988]
furin cleavage Z-score (7.5 min): -0.861 (inactive) | furin cleavage Z-score (15 min): -1.86 (inactive) | furin cleavage Z-score (30 min): 0.256 (inactive)

CALRFRRKRKAGNASASA [FS-825]
furin cleavage Z-score (7.5 min): 9.84 (active) | furin cleavage Z-score (15 min): 11 (active) | furin cleavage Z-score (30 min): 8.47 (active)

CALIFCHSKKAGNASASA [HC856]
furin cleavage Z-score (7.5 min): -0.592 (inactive) | furin cleavage Z-score (15 min): -0.736 (inactive) | furin cleavage Z-score (30 min): -0.784 (inactive)

CAMEEMSQHLAGNASASA [HC8]
furin cleavage Z-score (7.5 min): 1.27 | furin cleavage Z-score (15 min): 1.33 | furin cleavage Z-score (30 min): 0.916 (inactive)

CAAAILRRHVAGNASASA [HC1110]
furin cleavage Z-score (7.5 min): -1.81 (inactive) | furin cleavage Z-score (15 min): 1.42 | furin cleavage Z-score (30 min): 1.16

CAAAIREKRAAGNASASA [FS-153]
furin cleavage Z-score (7.5 min): 10.5 (active) | furin cleavage Z-score (15 min): 11.2 (active) | furin cleavage Z-score (30 min): 8.65 (active)

CALADREKRAAGNASASA [FS-683]
furin cleavage Z-score (7.5 min): 5.37 (active) | furin cleavage Z-score (15 min): 7.31 (active) | furin cleavage Z-score (30 min): 4.83 (active)

CALASHPKRAAGNASASA [FS-1355]
furin cleavage Z-score (7.5 min): -0.0202 (inactive) | furin cleavage Z-score (15 min): 0.46 (inactive) | furin cleavage Z-score (30 min): -0.107 (inactive)

CAEMVTSTWVAGNASASA [HC2166]
furin cleavage Z-score (7.5 min): -0.179 (inactive) | furin cleavage Z-score (15 min): 0.272 (inactive) | furin cleavage Z-score (30 min): -0.181 (inactive)

CACSGGAYDIAGNASASA [HC813]
furin cleavage Z-score (7.5 min): -0.539 (inactive) | furin cleavage Z-score (15 min): -1.15 (inactive) | furin cleavage Z-score (30 min): 0.556 (inactive)

CAVVLLLFAGAGNASASA [HC347]
furin cleavage Z-score (7.5 min): -2.22 (inactive) | furin cleavage Z-score (15 min): 0.376 (inactive) | furin cleavage Z-score (30 min): -0.682 (inactive)

CALLQTASRQAGNASASA [HC1028]
furin cleavage Z-score (7.5 min): 0.222 (inactive) | furin cleavage Z-score (15 min): 0.569 (inactive) | furin cleavage Z-score (30 min): 0.432 (inactive)

CAPPRRKRRQAGNASASA [FS-71]
furin cleavage Z-score (7.5 min): 8.73 (active) | furin cleavage Z-score (15 min): 9.48 (active) | furin cleavage Z-score (30 min): 8.32 (active)

CALLADARVCAGNASASA [HC523]
furin cleavage Z-score (7.5 min): 0.91 (inactive) | furin cleavage Z-score (15 min): -0.28 (inactive) | furin cleavage Z-score (30 min): -1.13 (inactive)

CALAALAAYCAGNASASA [HC994]
furin cleavage Z-score (7.5 min): 0.554 (inactive) | furin cleavage Z-score (15 min): 1.14 | furin cleavage Z-score (30 min): 0.545 (inactive)

CALLARDRRQAGNASASA [FS-1025]
furin cleavage Z-score (7.5 min): 6.87 (active) | furin cleavage Z-score (15 min): 9.4 (active) | furin cleavage Z-score (30 min): 7.76 (active)

CALAARKRRQAGNASASA [FS-604]
furin cleavage Z-score (7.5 min): 12.2 (active) | furin cleavage Z-score (15 min): 12.1 (active) | furin cleavage Z-score (30 min): 10 (active)

CAHGLSAFSLAGNASASA [HC1604]
furin cleavage Z-score (7.5 min): 0.973 (inactive) | furin cleavage Z-score (15 min): 0.919 (inactive) | furin cleavage Z-score (30 min): 1.37

CAVVYCSMSYAGNASASA [HC2029]
furin cleavage Z-score (7.5 min): -0.409 (inactive) | furin cleavage Z-score (15 min): -0.331 (inactive) | furin cleavage Z-score (30 min): 0.819 (inactive)

CASTEDLVNLAGNASASA [HC1098]
furin cleavage Z-score (7.5 min): 0.352 (inactive) | furin cleavage Z-score (15 min): -0.11 (inactive) | furin cleavage Z-score (30 min): -0.537 (inactive)

CAVVCCEMSYAGNASASA [HC113]
furin cleavage Z-score (7.5 min): 1.04 | furin cleavage Z-score (15 min): -0.157 (inactive) | furin cleavage Z-score (30 min): 2.06

CAAKQRGKRAAGNASASA [FS-578]
furin cleavage Z-score (7.5 min): 7.85 (active) | furin cleavage Z-score (15 min): 6.99 (active) | furin cleavage Z-score (30 min): 6.51 (active)

CAKGYRGKRAAGNASASA [FS-448]
furin cleavage Z-score (7.5 min): 9.98 (active) | furin cleavage Z-score (15 min): 9.64 (active) | furin cleavage Z-score (30 min): 8.26 (active)

CAEFKRCWKGAGNASASA [FS-2859]
furin cleavage Z-score (7.5 min): -0.792 (inactive) | furin cleavage Z-score (15 min): 0.463 (inactive) | furin cleavage Z-score (30 min): -0.89 (inactive)

CAPRDRPRRSAGNASASA [FS-1384]
furin cleavage Z-score (7.5 min): 12.7 (active) | furin cleavage Z-score (15 min): 13.7 (active) | furin cleavage Z-score (30 min): 10.6 (active)

CAPLPRPRRSAGNASASA [FS-473]
furin cleavage Z-score (7.5 min): 6.49 (active) | furin cleavage Z-score (15 min): 5.07 (active) | furin cleavage Z-score (30 min): 4.07 (active)

CALCARPRRSAGNASASA [FS-348]
furin cleavage Z-score (7.5 min): 10.1 (active) | furin cleavage Z-score (15 min): 10.4 (active) | furin cleavage Z-score (30 min): 9.44 (active)

CAATPRPRRSAGNASASA [FS-980]
furin cleavage Z-score (7.5 min): 11.1 (active) | furin cleavage Z-score (15 min): 11.2 (active) | furin cleavage Z-score (30 min): 7.55 (active)

CAQPPRPFRSAGNASASA [FS-704]
furin cleavage Z-score (7.5 min): -0.352 (inactive) | furin cleavage Z-score (15 min): 1.58 | furin cleavage Z-score (30 min): -0.0165 (inactive)

Reference: the supplement of paper PMC3545927
